In PubChem BioAssay AID463173 (ICCB-Longwood Screening Facility, Harvard Medical School, 2010) one finds survival data, which are given here for 91 molecules.

In all, about 52,000 compounds went through this assay and about 4,300 (8.3%) were called active. Rule as the data show it: active = survival mostly below about 52% (no sharp cut-off); inactive = mostly above about 56%. This excerpt belongs to a sample that is enriched for actives.

The test system of this assay is DeltatarO mutant. As to the kind of experiment: growth inhibition of S. aureus wild type versus tarO mutant, primary screen, teichoic acid synthesis inhibitors, RN4220, OD600 (AID 463173). The following applies: OD600, 18 h, hits give low values, screened at 18.75 µg/mL (by protocol).
As to `COc1ccc2c(Sc3ccccc3)c(C(=O)NCCCN3CCCCC3)[nH]c2c1`, the survival is 54% (inactive). As for `Cc1ccc(CCNC(=O)c2ccc(CS(=O)(=O)Cc3ccccc3F)o2)cc1`, the survival is 72% (inactive).

As to `CC(C)c1ccc(NC(=O)c2cnn3c(C(F)F)cc(-c4ccccc4)nc23)cc1`, the survival is 65% (inactive).

Regarding `CCC1CN(C(=O)Nc2cc(Cl)c(OC)cc2OC)c2ccccc2O1` (stereo unspecified), the survival is 61% (inactive).

Take `CCc1ccc(NC(=O)Cn2c(=O)n(CCC(C)C)c(=O)c3cccnc32)cc1`: the survival is 76% (inactive). As to `COc1cccc(CN(Cc2ccco2)C(c2ccc(OC)c(OC)c2)c2nnnn2Cc2ccccc2)c1` (stereo unspecified), the survival was 67% (inactive). Take `CCOc1ccc(NC(=O)c2cnc(Nc3ccccc3OC)c3ccccc23)cc1`: the survival was 50% (inactive). The result for `Cc1ccc(OCC(=O)OCc2cc(=O)n3nc(-c4cccs4)sc3n2)cc1C` reads 102% (inactive); that for `CCOc1ccc2oc(=O)cc(CN3CCN(c4ccccc4)CC3)c2c1`, 83% (inactive). As for `Cc1ccc2c(c1)N(CC(=O)OCC(=O)NCc1ccccc1)C(=O)CO2`, the survival was 81% (inactive).

With `COc1ccc(-c2nc3scc(CCNC(=O)Cc4ccc(F)cc4)n3n2)cc1`, the survival was 95% (inactive). Turning to `COc1ccc(-c2noc(CN3CCN(c4cccc(Cl)c4)CC3)n2)cc1`, the survival is 13% (active). Consider `COc1ccccc1NC(=O)c1c(NC(=O)c2ccccc2Cl)sc2c1CCC2`, for which the survival was 78% (inactive).

As to `O=C(C1CCN(c2ncnc3c2nc2n3CCCCC2)CC1)N1CCN(c2cccc(Cl)c2)CC1`, the survival was 64% (inactive). As for `Cc1cccc(CCNC(=O)C2CCCN(S(=O)(=O)c3ccc4c(c3)oc(=O)n4C)C2)c1` (stereo unspecified), the survival was 102% (inactive). Consider `CC[N+](C)(C)Cc1ccco1`, for which the survival was 80% (inactive). For `CCCS(=O)(=O)N1CC(=O)N(c2ccc(C)cc2C)C(C)(C(=O)NC2CCCCCC2)C1` (stereo unspecified), the survival is 67% (inactive). As for `CC(C)Sc1ncc(Cl)c(C(=O)Nc2ccc(S(=O)(=O)Nc3ncccn3)cc2)n1`, the figure is 50% (inactive); as for `Cn1c(=O)oc2cc(S(=O)(=O)CCC(=O)N3CCN(c4cccc(Cl)c4)CC3)ccc21`, 81% (inactive); as for `Cc1cc(C)c(C#N)c(SCc2cccnc2)n1`, 53% (inactive). As for `O=C1CC(c2nnc(Cc3ccc(F)cc3Cl)o2)CN1c1ccccc1` (stereo unspecified), the figure is 133% (inactive). For `Cc1nn2c(=O)cc(COC(=O)c3ccccc3NC(=O)c3cccs3)nc2s1`, the survival is 74% (inactive). As to `CCOC(=O)c1ccc(NC(=O)Cn2c(=O)cc(C)c3c(C)nn(-c4ccc(CC)cc4)c32)cc1`, the survival is 71% (inactive). As for `COc1cc(CNC(=O)c2cnc3c(-c4cccc(C)c4)c(C)nn3c2C)cc(OC)c1OC`, the figure is 68% (inactive); as for `CCOc1ccccc1Nc1sc(C(=O)c2ccccc2)c(N)c1C(=O)NCCc1ccccc1`, 99% (inactive). As for `COc1cccc(OCc2nc3ccccc3n2Cc2ccccc2C)c1`, the figure is 75% (inactive); as for `O=C1OC(Nc2ccccn2)c2ccccc21` (stereo unspecified), 42% (inactive).

As to `Cc1cc(C)c(NC(=O)CN2C(=O)c3cccnc3Sc3ccccc32)c(C)c1`, the survival is 83% (inactive). On to `Cn1c(=O)c2c(nc(NCCCCO)n2Cc2ccccc2Cl)n(C)c1=O`, for which the survival is 63% (inactive).

Take `COc1ccc(-c2cc(C(=O)Nc3c(C)n(C)n(-c4ccccc4)c3=O)no2)cc1OC`: the survival is 59% (inactive). Consider `O=C1CN(C(=O)COc2ccc(Cl)cc2)C(c2ccc(F)cc2)c2cc(Br)ccc2N1` (stereo unspecified), for which the survival was 36% (active). The result for `O=c1c2oc3ccccc3c2n(Cc2ccccc2F)c(=O)n1Cc1ccco1` reads 77% (inactive). With `CCN(CCN(C)C)C(=O)Cn1ncc2c([nH]c3ccc(C)cc32)c1=O`, the survival was 88% (inactive). Take `CCOC(=O)c1ccc2c(c1)N(CC#N)C(=O)C(C)(C)O2`: the survival is 94% (inactive). As to `COC(=O)c1ccccc1NC(=O)CSc1n[nH]c(CC(C)C)n1`, the survival is 47% (inactive).

Consider `Cc1ccccc1NC(=O)Cn1c(=O)n(CCCCCC(=O)NCc2ccc3c(c2)OCO3)c(=O)c2sccc21`, for which the survival was 84% (inactive).

Turning to `Cc1ccc(-c2cn3nc(N4CCCC(C(=O)NCc5ccc(F)cc5)C4)sc3n2)cc1` (stereo unspecified), the survival was 86% (inactive). As to `CNC(=O)c1c(NC(=O)c2ccc(S(=O)(=O)N3CCCCC3)cc2)sc2c1CCC2`, the survival is 0% (active).

As for `CC(C)c1cnc2c(c1SCC(=O)Nc1cccc([N+](=O)[O-])c1)c(=O)n(C)c(=O)n2C`, the survival is 69% (inactive). With `Cc1ccc(N2CCN(C(=O)c3ccc(Nc4nc5ccccc5n5nnnc45)cc3)CC2)c(C)c1`, the survival is 82% (inactive). On to `N#Cc1nc(-c2ccc(COc3ccccc3)o2)oc1NCc1cccnc1`, for which the survival is 44% (active). As for `COCCN1C(=O)N(c2cccc(OC)c2)C(=O)C1CC(=O)Nc1ccccc1` (stereo unspecified), the figure is 139% (inactive); as for `COc1ccc(S(=O)(=O)N2CCN(Cc3nc4ccc(C)cc4o3)CC2)cc1`, 84% (inactive); as for `CCCc1cc(=O)[nH]c(SCc2nc(-c3ccc(C)cc3)no2)n1`, 78% (inactive).

As for `Cc1ccc2c(=O)cc(C(=O)Nc3nc4ccc(Cl)cc4s3)oc2c1C`, the survival was 39% (active). Regarding `COc1ccc(NC(=O)C2(c3cccs3)CCOCC2)cc1Cl`, the survival was 91% (inactive). Consider `Cc1ccc2nc3c(c(Nc4ccc(C)c(C)c4)c2c1)CCC3`, for which the survival was 38% (active). As for `CCCCN(CC)C(=O)CSc1nc2n[nH]c(C)c2c(=N)n1-c1cccc(C)c1`, the figure is 88% (inactive); as for `CCCCc1nn2c(=O)cc(COC(=O)c3ccccc3C)nc2s1`, 83% (inactive); as for `Cc1ccc(C)c(S(=O)(=O)c2nnn3c2nc(Nc2ccc(C)c(C)c2)c2sccc23)c1`, 77% (inactive).

`COc1ccc(OC)c(NC(=O)Cc2c(C(=O)O)[nH]c3ccc(Cl)cc23)c1`: the survival is 54% (inactive). For the molecule `Cc1cc(/C=C(\C#N)C(=O)Nc2ccccc2)c(C)n1-c1ccc(F)cc1`, the survival is 59% (inactive). Consider `COc1ccccc1N1CCN(c2ncnc3c2cnn3C)CC1`, for which the survival was 83% (inactive). In the case of `COc1ccc(CCNC(=O)CCCn2c(=O)c3ccccc3n(CC(=O)Nc3cc(Cl)ccc3C)c2=O)cc1OC`, the survival was 69% (inactive).

As for `CCOc1ccc(-n2ccnc2SCC(=O)Nc2ccc3c(c2)OCO3)cc1`, the survival was 81% (inactive).

On to `Cc1ccc2c(c1)N(CC(=O)N(Cc1cccnc1)C1CCCC1)C(=O)C(C)O2` (stereo unspecified), for which the survival is 97% (inactive). Turning to `CCc1ccccc1NC(=O)CN(c1ccccc1OC)S(=O)(=O)c1ccc(C)cc1`, the survival is 36% (active).

Regarding `COc1ccc(-c2c3c(=O)n(C)c(=O)n(C)c3c3n2-c2ccccc2NC3c2ccc(OC)cc2)cc1` (stereo unspecified), the survival was 74% (inactive). As for `CCOC(=O)c1cc(NC(=O)c2ccc(C)cc2)c(=O)n2c1oc1ccc(Cl)cc12`, the survival was 55% (inactive).

With `Cc1ccc(-c2noc(-c3ccc(N4CCC(C)CC4)c([N+](=O)[O-])c3)n2)cc1`, the survival was 85% (inactive). As to `Cc1nc(C)c(C(=O)N/N=C/c2ccc(O)cc2O)cc1C(=O)N/N=C/c1ccc(O)cc1O`, the survival is 80% (inactive).

`CC(C)(C)C(=O)Nc1ccc(-c2nc3ccc(NC(=O)C(C)(C)C)cc3[nH]2)cc1`: the survival is 105% (inactive).

`Cc1cccc(-n2ncc(C(=O)NCc3ccco3)c2C2CCN(C(=O)OC(C)(C)C)CC2)c1`: the survival was 81% (inactive). Consider `CCCN(CCC)C(=O)CSc1nnc2cc(C)c3ccccc3n12`, for which the survival was 76% (inactive). Take `CC1=C(C(=O)NCc2ccccc2Cl)C2(CCCCCC2)OC1=O`: the survival was 49% (inactive). The result for `CCOC(=O)c1scc(-c2ccccc2)c1S(=O)(=O)Nc1ccc(N(C)C)cc1` reads 86% (inactive). Turning to `O=C(CN1CCN(S(=O)(=O)c2cc(Cl)ccc2Cl)CC1)Nc1cccc(F)c1`, the survival is 92% (inactive). Consider `CC(C)c1ccc(S(=O)(=O)Nc2cc3c(cc2NCc2ccccc2)n(C)c(=O)n3C)cc1`, for which the survival is 39% (active). Consider `COC(=O)c1ccc(NC(=O)CSc2n[nH]c(CC(C)C)n2)cc1`, for which the survival was 36% (active). As for `Cc1cc(O)c2c(C)c(CC(=O)NCc3ccccc3Cl)c(=O)oc2c1`, the figure is 62% (inactive). As for `c1ccc2[nH]c(CN3CCCCC3)nc2c1`, the figure is 59% (inactive). Turning to `O=C(Nc1nc2c(s1)CCCCCC2)Nc1ccc(F)cc1F`, the survival was 0% (active). On to `CCOc1ccc(C(=O)NCCc2sc(-c3ccc(F)cc3)nc2C)cc1`, for which the survival was 90% (inactive). As for `Cc1cc2nnc(SCc3ccc(F)cc3)n2c2ccccc12`, the figure is -1% (active); as for `O=C(CSc1ncc(-c2ccc(F)cc2)n1Cc1ccco1)OC1CCCCC1`, 108% (inactive).

`COc1ccc(-c2[nH]c(-c3cccc(OC)c3)nc2SCC(=O)Nc2ccc3c(c2)OCO3)cc1`: the survival was 55% (inactive). Consider `Cc1ccc(-c2nn(CO)c(=S)o2)cc1`, for which the survival was 48% (active). As for `O=C(NC1CCCC1)c1ccc2c(=O)n(Cc3ccccc3)c(SCc3cccc(F)c3)nc2c1`, the figure is 72% (inactive); as for `CCc1ccccc1N(C)C(=O)c1ccc2c(=O)n3c(nc2c1)CCCCC3`, 81% (inactive); as for `O=S(=O)(NCCc1nnc2ccc(SCc3ccc(Cl)cc3Cl)nn12)c1ccccc1`, 37% (active). For the molecule `CCCc1c(C)c2ccc(O)c(CN3CCN(c4ccc(F)cc4)CC3)c2oc1=O`, the survival is 52% (inactive). In the case of `CCOC(=O)c1ccccc1NC(=O)N1CC(C)Oc2ccc(C)cc21` (stereo unspecified), the survival was 50% (inactive). The result for `CC(=O)Nc1nonc1-c1nnc(SCC(=O)Nc2ccc(C)cc2)n1-c1ccccc1` reads 53% (inactive).

As for `COc1cc(OC)cc(C(=O)Nc2ccc3oc(-c4ccc(Cl)cc4)nc3c2)c1`, the survival is 50% (active). As to `O=C(NCc1ccccc1Cl)c1ccc2c(c1)NC(=O)C(CS(=O)(=O)Cc1ccc(F)cc1Cl)N2` (stereo unspecified), the survival is 81% (inactive). Take `CC1CCN(c2nc3nonc3nc2Nc2ccc(F)cc2)CC1`: the survival was 78% (inactive). In the case of `CC(NC(=O)C1CCN(c2nc3ccccc3nc2C(F)(F)F)CC1)c1ccccc1` (stereo unspecified), the survival is 37% (active). Consider `Cc1ccc(OCCSc2nc3ccccc3n2CCC(=O)O)cc1C`, for which the survival is 47% (active). For `CCN(C(=O)Cn1c(=O)n(Cc2ccccc2)c(=O)c2c1c1cc(OC)ccc1n2C)c1ccccc1`, the survival is 84% (inactive). The result for `Cc1c(C(=O)Nc2ccc(Br)cc2F)oc2ccc(S(=O)(=O)N3CCCCC3)cc12` reads 78% (inactive). As for `Cc1ccccc1CCNC(=O)c1ccc2c(c1)nc1n2CCOC1`, the survival was 84% (inactive).
